Values joined by “and” are separate entries in the source; they are usually repeats but may differ in a detail not shown here. Identical values can stand only once. Records with an inconclusive call do not appear. More than one record can exist for a structure, and the calls need not agree. Active and inactive are the calls of the source. The calls were made as follows: active = hit-call score of the fitted dose curve at least 0.9, where 1 is the maximum; inconclusive = response in the unintended direction; inactive = score below 0.9.
biological target: Cellular tumor antigen p53 (Homo sapiens) (UniProt P04637); assay: TOX21_p53_BLA_p2_ratio: Tox21 HCT-116 p53 Agonism Beta-lactamase Assay, Ratio, Phase 2 (AID 2283592)
How it was run: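 HCT116 cells carrying a p53-responsive beta-lactamase reporter were plated, incubated 5 h at 37C, then dosed with compounds in DMSO (217-fold dilution) for 16 h. CCF4-AM substrate was added for 2 h at room temperature; the 460/530 nm emission ratio gave gain-of-signal activity relative to DMSO.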

Chain of Cellular tumor antigen p53 (Homo sapiens) (P04637 whole entry, looked up): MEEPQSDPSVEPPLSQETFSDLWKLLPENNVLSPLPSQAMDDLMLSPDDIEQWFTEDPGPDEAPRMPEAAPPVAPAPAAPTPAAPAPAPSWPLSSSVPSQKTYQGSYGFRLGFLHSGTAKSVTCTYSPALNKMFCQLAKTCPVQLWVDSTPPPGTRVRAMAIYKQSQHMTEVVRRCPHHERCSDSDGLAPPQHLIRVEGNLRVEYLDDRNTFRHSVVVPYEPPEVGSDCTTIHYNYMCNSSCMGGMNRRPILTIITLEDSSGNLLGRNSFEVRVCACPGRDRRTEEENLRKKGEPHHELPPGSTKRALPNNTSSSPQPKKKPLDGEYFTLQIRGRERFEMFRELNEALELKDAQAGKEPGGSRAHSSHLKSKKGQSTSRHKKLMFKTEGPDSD

Row | Compound | outcome | AC50
1 | C=CC(N)=O | inactive | –
2 | CCOCCOC(C)=O | inactive | –
3 | Oc1ccc(C(c2ccc(O)cc2)(C(F)(F)F)C(F)(F)F)cc1 | inactive | 63 µM (active)
4 | O=S(=O)(O)C(F)(F)C(F)(F)C(F)(F)C(F)(F)F | inactive | –
5 | CCCCCCCCCC[N+](C)(C)CCCCCCCCCC | – | 65.1 µM (active) and 39.6 µM (active)
6 | CCC(=O)O[C@H]1CC[C@H]2[C@@H]3CCC4=CC(=O)CC[C@]4(C)[C@H]3CC[C@]12C | inactive | 87.7 µM (active)
7 | CC(C)(O)C(=O)Nc1ccc([N+](=O)[O-])c(C(F)(F)F)c1 | inactive | 69.3 µM (active)
8 | CO/C=C(/C(=O)OC)c1ccccc1COc1cccc(C(F)(F)F)n1 | – | 2.77 µM (active)
9 | CC(c1ccc(O)cc1)(c1ccc(O)cc1)c1ccc(O)cc1 | – | 62.8 µM (active)
10 | CN(C)CCO | inactive | –
11 | Cc1cc(O)ccc1Cl | inactive | –
12 | Nn1cnnc1 | inactive | –
13 | O=C(O)C(F)(F)C(F)(F)C(F)(F)C(F)(F)C(F)(F)C(F)(F)C(F)(F)C(F)(F)F | inactive | –
14 | Cc1cccc(C)c1N | inactive | –
15 | O=C(NC(=O)c1c(F)cccc1F)Nc1cc(Cl)c(OC(F)(F)C(F)F)c(Cl)c1 | inactive | –
16 | O=C(NC(=O)c1cc(F)c(F)cc1Cl)Nc1cc(F)ccc1N1CCC(C(=O)O)CC1 | inactive | –

Row | Compound | outcome | AC50
17 | O=C(O)C(F)(F)C(F)(F)C(F)(F)C(F)(F)C(F)(F)F | inactive | –
18 | CCOP(=S)(OCC)SCSC(C)(C)C | inactive | –
19 | CCCCCCCCCc1ccc(O)cc1 | inactive | –
20 | Cc1cccc([N+](=O)[O-])c1 | inactive | –
21 | CC(C)(c1ccccc1)c1ccc(O)cc1 | inactive | 74 µM (active)
22 | c1cc2ccc3cccc4ccc(c1)c2c34 | inactive | –
23 | ClC1=C(Cl)[C@]2(Cl)[C@@H]3[C@@H]4C[C@@H]([C@H]5O[C@@H]45)[C@@H]3[C@@]1(Cl)C2(Cl)Cl | inactive | –
24 | C[C@]12CCC(=O)C=C1CC[C@@H]1[C@@H]2CC[C@@]2(C)[C@H]1CC[C@]2(C)O | inactive | 50.3 µM (active)
25 | Clc1ccc(C(Cl)(Cl)Cl)cc1 | inactive | –
26 | CCCCCCCCOC(=O)c1ccccc1C(=O)OCCCCCCCC | inactive | –
27 | ClC(Cl)=C(c1ccc(Cl)cc1)c1ccc(Cl)cc1 | inactive | 87.7 µM (active)
28 | Nc1ccc(-c2ccc(N)cc2)cc1 | inactive | –
29 | O=S(=O)(O)C(F)(F)C(F)(F)C(F)(F)C(F)(F)C(F)(F)C(F)(F)F | inactive | –
30 | C[C@]12CCC(=O)C=C1CC[C@@H]1[C@@H]2CC[C@]2(C)C(=O)CC[C@@H]12 | inactive | –
31 | CCOC(=O)C(O)(c1ccc(Cl)cc1)c1ccc(Cl)cc1 | – | 63.8 µM (active) and 32.9 µM (active)

From PubChem BioAssay (EPA / NIEHS)
